# Screens: PubChem BioAssay, several laboratories
# Only some compounds are listed: those with a hit (about 3.6% of all), similar ones and a draw of the others.
# LGR2 inh = inhibitors of bursicon-induced Drosophila LGR2 receptor cAMP signaling. HEK293 LGR2, CRE-luciferase, bursicon-stimulated, 4 h. 380,000 compounds, 0.35% hits. inhibition, % at 9.99 µM. AID 720647;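 active means drop in luminescence signal, shown as inhibition above about 50% in the replicate tests, limit read from the data, passing the limit was not always enough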;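 further: agonist challenge used bursicon conditioned medium at about half maximal strength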
# TROY NFkB inh = inhibitors of TROY-dependent NF-kB signaling; Q293 LMP1-TROYcd NF-kB luciferase reporter, 4 h; inhibition, % at 10 µM; 360,000 compounds, 0.98% hits;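 active means compounds whose plate-normalised and pattern-corrected inhibition of the luciferase reporter signal at the single screening dose is 50% or more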
# TWEAK-Fn14 inh = inhibitors of TWEAK-Fn14 interaction signaling | TWEAK-stimulated Fn14 reporter cells, luciferase luminescence, 8 h | inhibition, % at 10 µM | 360,000 compounds, 2% hits; in the data active means inhibition above about 50%
# LMP1 NFkB inh = reduces LMP1-driven NF-kappaB luciferase signal; LMP1-induced NF-kappaB luciferase reporter cells, luminescence; inhibition, % at 12.5 µM; 350,000 compounds, 0.69% hits; AID 504558; in the data active means inhibition above about 41%;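 further: 0% = neutral control wells and 100% = reference inhibitor control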
# HSF1 activator = increases HSF-1 driven luciferase reporter signal; NIH3T3-HGL HSF-1 luciferase reporter, MG132, 8 h; 100% = twice DMSO control signal; activation, % at 9 µM; 300,000 compounds, 1.7% hits; AID 504408;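 active means mean replicate activation of at least 50% with a set share of replicates each reaching 50%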;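 further: 0% = median of the neutral control wells and 100% = twice that signal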
# HSF1 inhib = HSF1 inhibition; NIH3T3-HGL HSE-luciferase, MG132-induced, luminescence 8 h; stronger effect = lower value; activity change, negative = inhibition, % at 7.5 µM (by protocol); 300,000 compounds, 0.77% hits; AID 2098;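 active means more than half of replicate wells show activity change below -50%, luminescence cut by over half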;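 further: luciferase reports HSF-1 transcriptional activity via heat shock element; 0% = median of DMSO wells and -100% = zero luminescence signal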
# * marks the source's active call; other numbers are inactive results; ? = inconclusive; nt = no result shown.
SMILES,LGR2 inh,TROY NFkB inh,TWEAK-Fn14 inh,LMP1 NFkB inh,HSF1 activator,HSF1 inhib
C[C@@H]1CN([C@@H](C)CO)C(=O)c2cccc(NC(=O)C3CCOCC3)c2O[C@@H]1CN(C)S(=O)(=O)c1cn(C)cn1,-10.0,nt,nt,nt,nt,nt
C[C@@H]1CN([C@H](C)CO)S(=O)(=O)c2ccc(C#CC(C)(C)O)cc2O[C@H]1CN(C)Cc1ccncc1,-20.1,nt,nt,nt,nt,nt
COc1ccc(S(=O)(=O)N(C)C[C@@H]2Oc3c(NC(=O)CCCCCC(=O)Nc4ccccc4N)cccc3C(=O)N([C@H](C)CO)C[C@H]2C)cc1,-2.6,nt,nt,nt,nt,nt
CC(C)N(C(C)C)S(=O)(=O)c1ccc(Cl)nc1,-30.7,-6.4,18.6,-0.7,5.3,-6.0
C[C@H]1CN([C@@H](C)CO)C(=O)Cc2cc(NC(=O)Nc3ccc(F)cc3)ccc2O[C@H]1CN(C)S(=O)(=O)c1ccc(Cl)cc1,-9.9,nt,nt,nt,nt,nt
Cc1cccc(N2CC(C(=O)Nc3ccc4c(c3)OCCO4)CC2=O)c1C (configuration not stated),4.6,34.4,63.1*,1.4,-32.4,-18.4
COc1ccc(-c2n[nH]c(C)c2-c2ccc(Cl)cc2)c(O)c1,nt,10.3,1.9,-2.3,30.1,6.0
CCCC(=O)OCCNc1cc(SCc2ccco2)c2nonc2c1[N+](=O)[O-],13.3,3.9,5.6,0.1,15.4,3.3
O=S(=O)(N[C@@H]1CC[C@@H](CCn2cc(-c3cccnc3)nn2)O[C@@H]1CO)c1ccc(F)cc1,2.5,nt,nt,nt,nt,nt
C[C@H]1CN([C@@H](C)CO)C(=O)c2cccc(NS(C)(=O)=O)c2O[C@@H]1CN(C)C(=O)Nc1ccccc1,13.0,nt,nt,nt,nt,nt
COc1ccccc1NC(=O)N1C[C@@H]2[C@H](c3ccccc31)[C@H](CO)N2Cc1ccccc1F,4.0,nt,nt,nt,nt,nt
CCN(CC)S(=O)(=O)c1ccc2[nH]cc(C(=O)NCCN3CCCCCC3)c(=O)c2c1,10.0,-49.9,17.1,-0.2,-3.9,-0.4
C[C@H](CO)N1C[C@H](C)[C@@H](CN(C)CC2CCCC2)Oc2cc(Br)ccc2S1(=O)=O,-1.5,nt,nt,nt,nt,nt
COc1ccc(NS(=O)(=O)c2ccc(NC(=O)Cc3cccs3)cc2)cc1,0.7,64.7*,38.0,5.6,-0.8,4.5
CCn1c(Cn2nnc(-c3ccccc3)n2)nnc1SCC(=O)Nc1cccc(C(C)=O)c1,0.7,-0.7,0.2,3.7,4.1,-1.0
O=C(C(=Cc1ccccc1)CN1CCCCC1)c1ccccc1,94.5*,41.5,102.0*,90.5*,nt,nt
Cc1ccc(N/C=C(/C#N)c2ccsc2)cc1C,nt,2.1,-44.1,-27.1,100.9*,57.8
C[C@@H]1CCCCO[C@@H](CN(C)Cc2ccncc2)[C@@H](C)CN([C@H](C)CO)C(=O)c2cc(NS(C)(=O)=O)ccc2O1,2.1,nt,nt,nt,nt,nt
C[C@H]1CN([C@@H](C)CO)C(=O)c2cc(NC(=O)Cn3cnnn3)ccc2O[C@@H]1CN(C)Cc1ccc(Oc2ccccc2)cc1,-15.0,nt,nt,nt,nt,nt
COc1cc(C(=O)NCCOc2cc(C)ccc2C(C)C)cc(OC)c1OC,6.8,41.6,61.8*,22.1,5.4,3.2
CCOc1ccc(CNS(=O)(=O)c2cc(CN3C(=O)c4cccnc4C3=O)ccc2OC)cc1,-5.0,-5.2,-9.2,-6.8,-5.1,-1.0
CC1(C)Oc2cc3oc(-c4cc(O)cc(O)c4)cc3cc2CC1O (configuration not stated),82.5*,80.1*,76.2*,19.5,-45.5,-39.3
O=C(Cn1ccc(C(F)(F)F)n1)Nc1cccc(S(=O)(=O)N2CCCCC2)c1,9.1,7.8,-7.0,52.8*,-13.7,-1.4
COc1cc(/C=N/Nc2nc3ccccc3s2)ccc1OC(=O)c1ccccc1F,-75.1,-31.4,-17.6,-54.2,84.7*,65.7
COc1ccccc1C(CC(=O)c1ccccc1)C(=O)c1ccccc1 (configuration not stated),5.3,nt,nt,nt,nt,nt
SMILES,LGR2 inh,TROY NFkB inh,TWEAK-Fn14 inh,LMP1 NFkB inh,HSF1 activator,HSF1 inhib
COc1cccc(N2CCN(c3ncnc4c3[nH]c3ccc(F)cc34)CC2C)c1 (configuration not stated),nt,86.2*,104.5*,69.9*,-85.9,-83.7*
COC(=O)C1=C(C)N(Cc2ccco2)C(=O)C1,nt,-2.7,-7.2,1.4,-68.9,-59.5*
COC(=O)c1ccc(C(=O)OC)c(NC(=O)CN(c2ccc3c(c2)OCO3)S(C)(=O)=O)c1,-9.0,56.8*,22.6,1.5,1.7,5.9
C[C@H](CO)N1C[C@H](C)[C@H](CN(C)Cc2ccc(Cl)c(Cl)c2)OCc2ccccc2-c2ccccc2C1=O,1.4,nt,nt,nt,nt,nt
Cc1ccc(NC(=O)C(=O)c2ccc(C)cc2)cc1,-56.2,4.6,-20.0,-10.7,61.2*,19.3
CO[C@@H]1CN(C)C(=O)c2ccc(NS(=O)(=O)c3ccccc3C)cc2OC[C@H](C)N(S(C)(=O)=O)C[C@H]1C,-8.4,nt,nt,nt,nt,nt
COc1ccc2c3c(n(C)c2c1)[C@H](CO)N(C(=O)CN(C)C)CC31CCN(Cc2nccs2)CC1,6.1,nt,nt,nt,nt,nt
O=C(N/N=C/c1cn(Cc2ccccc2)c2ccccc12)c1cccnc1,22.2,7.0,53.6*,8.6,2.5,0.1
O=C(c1ccccc1)N1CCN(C(=O)N2CCOCC2)CC1,nt,-10.8,-9.7,-13.8,38.8,-4.2
CCCC(=O)Nc1ccc2c(c1)C(=O)N(C)[C@H]1CC[C@@H](CC(=O)Nc3ccccc3)O[C@H]1CO2,-3.5,nt,nt,nt,nt,nt
CCn1c(Cn2nnc(-c3ccccc3)n2)nnc1SCC(=O)Nc1cccc(C)c1C,nt,-11.0,-10.7,8.4,76.5*,49.1
COc1ccc(C(=O)COC(=O)c2ccccn2)c(OC)c1,-35.5,-48.3,-4.7,-2.6,nt,nt
CCCCNC(=O)c1sc(=S)n2c1[nH]c(=O)c1ccccc12,nt,56.4*,-19.3,-3.1,12.4,5.2
CCCCC(CC)CN=C(N)NC(N)=NCCCCCCN=C(N)NC(N)=NCC(CC)CCCC (configuration not stated),nt,71.1*,105.3*,11.9,nt,nt
O=C(N/N=C\c1ccc([N+](=O)[O-])s1)c1cncc(Br)c1,nt,14.3,52.6*,12.7,-2.7,-10.5
COc1ccccc1C#Cc1ccc2c(c1)O[C@H](CN(C)Cc1ccccc1)[C@H](C)CN([C@@H](C)CO)S2(=O)=O,10.2,nt,nt,nt,nt,nt
CC(=O)NCCn1ccc2ccccc21,nt,2.9,23.9,-1.9,59.8*,21.7
Cc1ccc(OCCCCCCN2CCNCC2)c(Br)c1,?,48.6,57.7*,0.9,5.8,8.0
CCC(=O)N1[C@@H]2Cn3c(ccc(-c4ccccc4)c3=O)[C@H]1[C@@H](C(=O)N1CCN(C)CC1)[C@@H]2CO,-16.6,nt,nt,nt,nt,nt
C/C(=N\OCC(=O)Nn1c(=O)[nH]c2ccccc2c1=O)c1cccs1,11.1,-3.8,-1.6,3.5,-68.3,-57.5*
Cc1ccccc1S(=O)(=O)NCC[C@H]1CC[C@H](NS(=O)(=O)c2ccccc2C)[C@@H](CO)O1,2.2,nt,nt,nt,nt,nt
Cc1cc(/C=C2\Cc3ccccc3C2=O)c(C)n1-c1ccccc1,-7.0,5.6,53.9*,44.5*,-74.3,-74.6*
